Here are results for 40 compounds from PubChem BioAssay (NCATS).

Inconclusive results are not listed. Unmarked numbers belong to inactive results. Activity calls are given as the source filed them. Calls follow the shape of the dose curve; as a rule, active = well fitted cell-killing curve with a large enough effect; inconclusive = small, poorly fitted or top-dose-only effect; inactive = no such curve, though single readings can be large or run the other way.
Potency is read from the fitted curve at half-maximal effect.

A short description of this experiment: qHTS of pediatric cancer cell lines to identify multiple opportunities for drug repurposing: Primary screen for LAN-5 cells (AID 1347100). The settings on record: LAN-5 neuroblastoma viability, CellTiter-Glo luminescence, 48 h; series mostly up to 46 µM. An excerpt: Drug repurposing or repositioning has been offered as a strategy for drug development in oncology programs. This approach has special potential for childhood cancers and other rare or orphan diseases, where the expected return on new drug development has been a disincentive to pharmaceuticals.
In this project we exploit the poly-pharmacology of drugs to discover new indications via phenotypic screening of a panel of 19 well-characterized cell lines derived from solid tumors seen in children and adolescents. The goal is to identify approved drugs with previously unrecognized anticancer properties that has the potential to reveal new mechanisms and biological processes involved in carcinogenesis or drug resistance. We employed a titration-based paradigm (quantitative high-throughput screening or qHTS), where all compounds were tested at multiple concentrations for their effect on cell viability. Concentration-response curves (CRCs) were derived directly from the primary screen, and both potency and efficacy values were used to identify compounds with robust bioactivity profiles. We screened the NIH Chemical Genomics Center (NCGC) Pharmaceutical Collection (NPC) and Mechanism Interrogation Plate (MIPE) small molecule collections of approved and investigational compounds against these cell lines; and measured metabolically active cells after 48 hours of compound treatment as a proxy for cell viability.
Assay Submitter: Nathalia J. Martinez, National Center for Advancing Translational Sciences, National Institutes of Health, Rockville, MD, USA; email: natalia.martinez@nih.gov
[1] Shen, M et al. Quantitative high-throughput phenotypic screening of pediatric cancer cell lines identifies multiple opportunities for drug repurposing. Oncotarget 2017 Dec 19;9(4):4758-4772. PMID 29435139.
The cells were obtained from University of North Carolina (UNC), Pediatric Preclinical Testing Program (PPT), and Coriell Institute (CI).
qHTS cell viability assay:
Cells were assayed in growth media at a density of 500-1,000 cells/well. Five microliters of cells were dispensed into 1,536-well, white, solid-bottom, TC-treated plates (Greiner Bio One) using a multidrop dispenser and incubated at 37 degrees C, 5% CO2, under a humidified atmosphere for 5 hours. Twenty-three nanoliters of compounds and controls (neutral control DMSO or positive control bortezomib at final concentration of 2.3 µM) were subsequently transferred by Kalypsys pintool. For primary screens, the MIPE collection was tested at 11-point dilutions (final concentrations range from 0.78 nM to 46 µM) and the NPC collection at 8-point dilutions (final concentrations range from 0.59 nM to 46 µM). Compounds tested in follow-up screens were assayed at 11-point dilutions. Cells were incubated for 48 hours, followed by addition of 3 µL of CellTiter-Glo (Promega). After a 15 min incubation at room temperature, samples were analyzed for luminescence intensity using a ViewLux High-throughput CCD imager equipped with clear filters.
Take `CC1COC2(CCN(c3nc(=O)c4cc(C(F)(F)F)cc([N+](=O)[O-])c4s3)CC2)O1` (stereo not given): the Potency result is “inactive”.

Turning to `CC(=O)Nc1nc(C)c(-c2ccc(Cl)c(S(=O)(=O)NCCO)c2)s1`, the Potency is 5900 nM (active).

Regarding `COc1ccc(C(=O)CC2(O)C(=O)Nc3c(Cl)ccc(Cl)c32)cc1` (stereo not given), the Potency was 1320 nM (active).

As to `CC=C1NC(=O)[C@H]2CSSCCC=C[C@H](CC(=O)N[C@H](C(C)C)C(=O)N2)OC(=O)[C@H](C(C)C)NC1=O`, the Potency was 9.3 nM (active).

In the case of `C[C@@]12O[C@@H](C[C@]1(O)CO)n1c3ccccc3c3c4c(c5c6ccccc6n2c5c31)CNC4=O`, the Potency was 132 nM (active).

For the compound `CN(C)CCCN=c1c2ccccc2n(C)c2[nH]c(=O)n(C)c(=O)c12`, the Potency was 2090 nM (active).

Regarding `COc1cccc(-c2ccc(NC(=O)C3=C(C(=O)O)CCC3)c(F)c2)c1`, the Potency is 13200 nM (active).

Regarding `COc1cc2c(Oc3ccc(-c4cnc(Nc5ccc(F)cc5)n(C)c4=O)cc3F)ccnc2cc1OCCCN1CCOCC1`, the Potency was 1180 nM (active).

Consider `C[C@@H](Oc1cc(-n2cnc3ccc(CN4CCN(C)CC4)cc32)sc1C(N)=O)c1ccccc1C(F)(F)F`, for which the Potency was 33.2 nM (active).

Turning to `C=C1C(=CC=C2CCC[C@]3(C)[C@@H]([C@H](C)C=C[C@H](C)C(C)C)CC[C@@H]23)C[C@@H](O)C[C@@H]1O`, the Potency was 469 nM (active).

Take `Nc1ccc(C(=O)c2cc3c(ccc4ccccc43)[nH]2)cc1`: the Potency was 833 nM (active).

Turning to `CCNC(=O)Nc1ccc2ncc(Nc3ccc(C)cc3)nc2n1`, the Potency was 935 nM (active).

Turning to `C=CC(=O)Nc1cccc(Oc2nc(Nc3ccc(N4CCN(C)CC4)cc3OC)ncc2Cl)c1`, the Potency was 1050 nM (active).

Turning to `CCOc1cc2ncc(C#N)c(Nc3ccc(F)c(Cl)c3)c2cc1NC(=O)C=CCN(C)C`, the Potency was 4180 nM (active).

Consider `Cc1[nH]c2ccccc2c1CCNCc1ccc(C=CC(=O)NO)cc1`, for which the Potency is 105 nM (active).

`CNC(=O)c1ccc(-c2cnc3ncc(Cc4ccc5ncccc5c4)n3n2)cc1F`: the Potency result was “inactive”.

Regarding `Cc1cn2cc(C(=O)N(C)CCO)cc(N[C@@H]3CCOc4cccc(C)c43)c2n1`, the Potency entry is “inactive”.

In the case of `C[C@@H]1COC(Nc2ccc3ncnc(Nc4ccc(OCc5nccs5)c(Cl)c4)c3c2)=N1`, the Potency is 16600 nM (active).

For `C=CC(=O)N1CCC[C@@H](n2nc(-c3ccc(Oc4ccccc4)cc3)c3c(N)ncnc32)C1`, the Potency was 16600 nM (active).

On to `C[C@]1(CO)CN(c2cc(C(=O)Nc3ccc4c(c3)-c3c(c(C(N)=O)nn3-c3ccc(F)cc3)CC4)c(Cl)cn2)C[C@@]1(C)CO`, for which the Potency is 5260 nM (active).

For the compound `COc1ccc(CC2SC(=O)NC2=O)cc1C(=O)NCc1ccc(C(F)(F)F)cc1` (stereo not given), the Potency entry is “inactive”.

On to `COc1ccc(CC2c3cc(OC)c(OC)cc3CC[N+]2(C)CCC(=O)OCCCCCOC(=O)CC[N+]2(C)CCc3cc(OC)c(OC)cc3C2Cc2ccc(OC)c(OC)c2)cc1OC` (stereo not given), for which the activity change, negative = cytotoxic is 2.36% [at 9.22 µM].

Regarding `Cc1cc(Nc2cc(NC(=O)c3c(Cl)cccc3Cl)ccn2)nc(N)n1`, the Potency was 1870 nM (active).

With `C=CC(=O)Nc1cc2c(Nc3ccc(F)c(Cl)c3)ncnc2cc1OCCCN1CCOCC1`, the Potency was 6620 nM (active).

`Cc1cc(N2CCOCC2)cc2[nH]c(-c3c(NC[C@@H](O)c4cccc(Cl)c4)cc[nH]c3=O)nc12`: the Potency is 296 nM (active).

On to `O=C(O)Cn1nnc(-c2cc(N3CCC(Oc4cc(F)ccc4Br)CC3)no2)n1`, for which the Potency result is “inactive”.

On to `O=C1CCC[C@@H]2[C@H]3CCC[N+]4([O-])CCC[C@@H](CN12)[C@@H]34` (stereo not given in full), for which the Potency entry is “inactive”.

Regarding `Nc1ccn([C@@H]2O[C@H](CO)[C@H](O)C2(F)F)c(=O)n1`, the Potency was 93.5 nM (active).

`O=C(c1cncc(Br)c1)N1CCC(N2CCCC2)CC1`: the Potency entry was “inactive”.

As to `CC(=O)c1c(C)c2cnc(Nc3ccc(N4CCNCC4)cn3)nc2n(C2CCCC2)c1=O`, the Potency was 18700 nM (active).

For `Cc1cc(Nc2cc(CN3CCOCC3)c3nc(C)c(Cc4ccc(Cl)cc4F)n3n2)n[nH]1`, the Potency is 469 nM (active).

As to `CC[C@@H]1C(=O)N(C)c2cnc(Nc3ccc(C(=O)NC4CCN(C)CC4)cc3OC)nc2N1C1CCCC1`, the Potency is 33.2 nM (active).

With `Cc1c(CN2CCN(S(C)(=O)=O)CC2)sc2c(N3CCOCC3)nc(-c3cnc(N)nc3)nc12`, the Potency was 26.4 nM (active).

Consider `COc1c(N2C[C@@H]3CCCN[C@H]3C2)c(F)cc2c(=O)c(C(=O)O)cn(C3CC3)c12`, for which the Potency result is “inactive”.

As for `NC(=O)Nc1cc(-c2cccc(F)c2)sc1C(=O)N[C@H]1CCCNC1`, the Potency was 469 nM (active).

As for `CC1(C)O[C@@H]2C[C@@H]3[C@H]4C[C@@H](F)C5=CC(=O)C=C[C@]5(C)[C@@]4(F)[C@@H](O)C[C@]3(C)[C@]2(C(=O)CO)O1`, the Potency result was “inactive”.

In the case of `Cn1c2ccccc2c2c3c(c4c5ccccc5n(CCC#N)c4c21)CNC3=O`, the Potency is 5900 nM (active).

Consider `Clc1cccc(-n2nnnc2NCc2ccccc2Oc2ccccn2)c1Cl`, for which the Potency entry was “inactive”.

As for `Cc1nc(N)ncc1-c1nc(N2CCOCC2)c2sc(C(C)(C)O)cc2n1`, the Potency is 1320 nM (active).

Regarding `Cc1cnc(-c2cnc(NCCNc3ccc(C#N)cn3)nc2-c2ccc(Cl)cc2Cl)[nH]1`, the Potency entry is “inactive”.
